Measured values: PubChem BioAssay AID1159580 (chemical genetic matrix, 2015)
“And” between values parts separate entries of the source, which are not always exact repeats. Equal entries are not always repeated. Hit rate of the full screen: of about 5,500 compounds, about 2,000 (36%) were called active. Not shown: some 18% with an inconclusive outcome. Rule as the data show it: active = normalized growth mostly below about 0.91 (no sharp cut-off); inconclusive = no clear call, values can overlap the other calls; inactive = mostly above about 0.92. This is one part of the list.

Assay: chemical genetic growth profiling, strain panel (AID 1159580);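 also: tested at 20 µM; growth read once vehicle control cultures reached saturation at 30 °C; 1 = growth at the plate median or of vehicle wells; lower values mean less growth of the strain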
Details: S. cerevisiae deletion strains, growth OD

Measured: normalized growth

CC(=O)OCC(=O)[C@@]1(O)CCC2C3CCC4=CC(=O)CC[C@]4(C)[C@@]3(F)[C@@H](O)C[C@@]21C (stereo partly specified)
inactive: locus YAL021C, strain ccr4, hits give low values 1.03 | locus YAL026C, strain drs2, hits give low values 1.01 | locus YAL030W, strain snc1, hits give low values 1.01 | locus YBL061C, strain skt5, hits give low values 1.01 | locus YBR009C, strain hhf1, hits give low values 1.01 | locus YBR021W, strain FUR4, hits give low values 1.01 | locus YBR023C, strain chs3, hits give low values 1.03 | locus YBR171W, strain sec66, hits give low values 1.04 | locus YBR229C, strain ROT2, hits give low values 1 | locus YBR231C, strain swc5, hits give low values 0.993 | locus YBR279W, strain paf1, hits give low values 1.02 | locus YCL011C, strain gbp2, hits give low values 1.02 | locus YCL016C, strain dcc1, hits give low values 1.02 | locus YCL029C, strain bik1, hits give low values 0.995 | locus YCL061C, strain MRC1, hits give low values 1.02 | locus YCL069W, strain vba3, hits give low values 1.02 | locus YCR088W, strain abp1, hits give low values 1.01 | locus YDL005C, strain med2, hits give low values 1.02 | locus YDL035C, strain GPR1, hits give low values 0.992 | locus YDL040C, strain nat1, hits give low values 1 | locus YDL074C, strain BRE1, hits give low values 1.02 | locus YDL101C, strain DUN1, hits give low values 1.01 | locus YDL185W, strain tfp1, hits give low values 0.995 | locus YDL192W, strain arf1, hits give low values 1 | locus YDR001C, strain nth1, hits give low values 1.01 | locus YDR069C, strain doa4, hits give low values 1.01 | locus YDR101C, strain arx1, hits give low values 0.981 | locus YDR137W, strain rgp1, hits give low values 1.02 | locus YDR159W, strain sac3, hits give low values 0.997 | locus YDR162C, strain NBP2, hits give low values 0.998 | locus YDR195W, strain ref2 1 | locus YDR297W, strain sur2, hits give low values 1 | locus YDR318W, strain mcm21, hits give low values 1 | locus YDR334W, strain swr1, hits give low values 1.03 | locus YDR335W, strain msn5, hits give low values 1.01 | locus YDR388W, hits give low values 1 | locus YDR392W, strain spt3, hits give low values 0.989 | locus YDR502C, strain sam2, hits give low values 1 | locus YEL003W, strain gim4, hits give low values 1 | locus YEL037C, strain rad23, hits give low values 1.01 | locus YEL061C, strain CIN8 (second series), hits give low values 1.01 | locus YEL061C, strain CIN8, hits give low values 1 | locus YER015W, strain faa2, hits give low values 1 | locus YER016W, strain bim1, hits give low values 1 | locus YER110C, hits give low values 1 | locus YER111C, strain swi4, hits give low values 1.02 | locus YER155C, strain BEM2 (second series), hits give low values 1.01 | locus YER155C, strain BEM2, hits give low values 1.01 | locus YER167W, strain BCK2, hits give low values 1.01 | locus YFR010W, strain ubp6, hits give low values 1.02 | locus YGL078C, strain dbp3, hits give low values 1.01 | locus YGL086W, strain mad1, hits give low values 0.989 | locus YGL167C, strain pmr1, hits give low values 1.01 | locus YGL173C, strain kem1, hits give low values 1.02 | locus YGL227W, strain vid30, hits give low values 1.02 | locus YGL240W, strain doc1, hits give low values 1.01 | locus YGL248W, strain PDE1, hits give low values 1.01 | locus YGL253W, strain hxk2, hits give low values 1.01 | locus YGR135W, strain pre9, hits give low values 1.03 | locus YGR252W, strain gcn5, hits give low values 1.05 | locus YHR013C, strain ard1, hits give low values 1.04 | locus YHR027C, strain rpn1, hits give low values 1.03 | locus YHR030C, strain SLT2, hits give low values 0.997 and 1.01 | locus YHR079C, strain IRE1 (second series), hits give low values 1.01 | locus YHR079C, strain IRE1, hits give low values 0.995 | locus YHR094C, strain hxt1, hits give low values 1.01 | locus YHR129C, strain ARP1, hits give low values 1.01 | locus YHR142W, strain chs7, hits give low values 1.01 | locus YHR200W, strain rpn10, hits give low values 0.996 | locus YIL066C, strain RNR3, hits give low values 0.995 | locus YIL073C, strain SPO22, hits give low values 1.03 | locus YIL125W, strain kgd1, hits give low values 1 | locus YIR030C, strain dcg1, hits give low values 0.998 | locus YJL092W, strain hpr5, hits give low values 1.02 | locus YJL095W, strain BCK1 (second series), hits give low values 1.01 | locus YJL095W, strain BCK1, hits give low values 1.03 and 1 | locus YJL115W, strain asf1, hits give low values 1.03 | locus YJL129C, strain trk1, hits give low values 1.03 | locus YJL134W, strain LCB3, hits give low values 1.01 | locus YJL154C, strain vps35, hits give low values 1.01 | locus YJL164C, strain tpk1, hits give low values 1.01 | locus YJL166W, strain qcr8, hits give low values 1.02 | locus YJL168C, strain set2, hits give low values 1.01 | locus YJL187C, strain SWE1 (second series), hits give low values 1.01 | locus YJL187C, strain SWE1, hits give low values 1.01 | locus YJR043C, strain POL32, hits give low values 0.993
